PubChem BioAssay (NCI)
The panel holds about 83,000 compounds, 20% with a hit somewhere; the sample as a whole holds those more often.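 Activity criterion: percent growth below 10, measured after cells in 96-well plates were exposed to a single compound concentration for 48 hours.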 Unmarked numbers belong to inactive results. The source made the active and inactive calls.

Columns and labels:
Assay in all cases: NCI-60 one-dose screen, 48 h (100 = growth as untreated, 0 = no growth, -100 = all killed)
Settings in all cases: 10 µM unless noted
SK-MEL-2 melanoma = tested on: SK-MEL-2 melanoma
EKVX NSCLC = tested on: EKVX NSCLC
SN12C renal = tested on: SN12C renal
UO-31 renal = tested on: UO-31 renal
TK-10 renal = tested on: TK-10 renal
ACHN renal = tested on: ACHN renal
CAKI-1 renal = tested on: CAKI-1 renal
A498 renal = tested on: A498 renal
CCRF-CEM leukemia = tested on: CCRF-CEM leukemia
MOLT-4 leukemia = tested on: MOLT-4 leukemia

Row | Structure (SMILES) | growth (SK-MEL-2 melanoma) | growth (EKVX NSCLC) | growth (SN12C renal) | growth (UO-31 renal) | growth (TK-10 renal) | growth (ACHN renal) | growth (CAKI-1 renal) | growth (A498 renal) | growth (CCRF-CEM leukemia) | growth (MOLT-4 leukemia)
1 | CCN(CC)CCCCCNc1cc(OC(=O)c2ccc(Cl)cc2)cc2cccnc12 | 103% | 104% | 96.8% | 94.7% | 106% | 106% | 106% | 95.6% | 108% | 72.6%
2 | CC(C)c1ccc(C(=O)Nc2sc3c(c2C(N)=O)CCC(=O)C3)cc1 | -21.5% (active) | 16.1% | 2.75% (active) | -97.1% (active) | -10.6% (active) | -96.8% (active) | -43.9% (active) | 62.5% | 2.5% (active) | -8.16% (active)
3 | Cc1cc(N2CCCCC2)cc(C)c1-c1csc(NC(=O)c2ccncc2)n1 | 95.6% | 32.9% | 49.1% | 36.9% | 77.3% | 56.8% | 49.5% | 42.9% | 47.3% | 43.7%
4 | Cn1c(=O)cc2c3c(c(NCCCO)ccc31)C(=O)c1ccccc1-2 | 73.9% | 73.2% | 46.8% | 13.1% | 29.1% | 25.3% | 44.7% | 64.2% | 48.3% | 19.2%
5 | N=C(N)c1ccc(-c2ccc(-c3ccc(Cl)c(Cl)c3)s2)nc1 | 102% | 62.8% | 36.6% | 32.7% | 112% | -62.8% (active) | -60.1% (active) | 90.7% | -1.55% (active) | -26.3% (active)
6 | Nc1nc2ccccc2c2c1S(=O)(=O)c1ccc(Cl)cc1C2=O | 42% | 48.2% | 11.4% | -15.2% (active) | 16.6% | 17.8% | 19% | 56.9% | -10.3% (active) | 3.11% (active)
7 | O=C1/C=C/[C@@H](O)[C@@H]2C[C@@H](O)C[C@H]2/C=C/CCC[C@H](CCc2ccccc2)O1 | -8.8% (active) | 8.4% (active) | 11.8% | 14.7% | -26% (active) | 7.03% (active) | -8.69% (active) | -28.2% (active) | 13.1% | 9.48% (active)
8 | Cc1c[n+](Cc2ccc3ccccc3c2)cn1Cc1ccc2ccccc2c1 | -48.5% (active) | 38.1% | 7.56% (active) | 77.6% | -4.54% (active) | 89.5% | 94% | 50.1% | 3.95% (active) | -3.59% (active)
9 | COC(=O)c1nc(-c2ccc(C)cc2)oc1S(=O)(=O)c1cccc(OC)c1 | 95.9% | 100% | 85% | 90.3% | 64.8% | 42.8% | 69.5% | 102% | -9.09% (active) | -7.44% (active)
10 | O=C(Cn1cc(CSc2nc3ccccc3o2)nn1)Nc1ccc(F)cc1F | 114% | 119% | 96.4% | 103% | 117% | 93.9% | 105% | 112% | 113% | 120%
11 | COCCn1cc(-c2csc(-c3cn(C)c4ccc(Br)cc34)n2)c2cccnc21 | 65.6% | 58.4% | 69.1% | 61.9% | 61.5% | 57.1% | 65% | 45.6% | 67.4% | 63.4%
12 | O=C1Nc2ccccc2/C1=C/c1cccn1CCCCn1c2ccccc2c(=O)c2ccccc21 | 84% | 86.1% | 97.9% | 49.7% | 104% | 76.3% | 69.5% | 109% | 52.8% | 47.7%
13 | O=C(O)c1cn(C2CC2)c2cc(N3CCN(Cc4ccc5ccccc5c4O)CC3)c(F)cc2c1=O | 76.3% | 66.7% | 32.5% | 42.2% | 67.7% | 59% | 15.2% | -7.61% (active) | 68.2% | 39%
14 | O=C1C(Cl)=C(Nc2ccc(S(=O)(=O)N3CCOCC3)cc2)C(=O)c2ccccc21 | 108% | 53.5% | 78.4% | 52.8% | 105% | 59% | 78.5% | 68.8% | 6.98% (active) | 5.92% (active)
15 | O=C(Nc1nc2ccccc2s1)c1ccc(F)cc1 | 114% | 77.8% | 108% | 89.1% | 125% | 98% | 62.9% | 89.8% | 101% | 100%
16 | CC(C)c1ccc(C(=O)Nc2nc3ccc(O)c(CN(C)C)c3s2)cc1 | 102% | 95.8% | 90.7% | 91.2% | 99.6% | 81.6% | 65.4% | 72.3% | 73.5% | 62.7%
17 | N#CSCC1CC(O)(c2ccccc2)CC(c2ccc(F)cc2)O1 (stereo not given) | -54.6% (active) | 34.2% | -61.5% (active) | 33.3% | 59.7% | 9.51% (active) | -44.9% (active) | 33.3% | 7.42% (active) | -0.406% (active)
18 | Clc1cccc(Nc2ncnc3ccc(-c4cnc5[nH]ccc5c4)cc23)c1 | 81.3% | 10% | 77.3% | 54.9% | 14.4% | 47.1% | 49% | 23.1% | 66.7% | 50.1%
19 | CCN(C)S(=O)(=O)Nc1cccc(Nc2ncnc3cc(NC(=O)CCl)ccc23)c1Cl | 17.7% | 18.4% | -27.9% (active) | -87.4% (active) | 1.2% (active) | -67.8% (active) | -15.4% (active) | 81.7% | 5.63% (active) | 5.41% (active)
20 | CCSc1nc2scc(C)c2c(=O)[nH]1 | 105% | 97.7% | 99.4% | 88.6% | 110% | 101% | 92.3% | 89.7% | 99.2% | 96%
21 | O=C1/C(=C/c2cccc(F)c2)CN(C(=O)C(Cl)Cl)C/C1=C\c1cccc(F)c1 | -38.1% (active) | -7.73% (active) | -90.3% (active) | -85.5% (active) | -78.8% (active) | -97.7% (active) | -75.6% (active) | -80.1% (active) | 0.153% (active) | -23.3% (active)
22 | COc1ccc(OC)c(Nc2nnc(-c3ccc(O)c(OC)c3)o2)c1 | 96.3% | 82.5% | 34% | 20.3% | 14.8% | 37.9% | 30.4% | 6.18% (active) | 88.6% | 60.8%
23 | CN(/C(N)=N/N=C/c1c2ccccc2cc2ccccc12)C1CCCCC1 | 85.8% | 50.5% | 54.7% | 33.5% | 59.3% | 52.7% | 46.5% | 50.3% | 29.1% | 14.2%
24 | COc1ccc(Nc2nc(-c3cc(O)c(C)c(C)c3O)cs2)cc1 | 94.9% | 89.2% | 88.4% | 74.7% | 114% | 82.2% | 51.6% | 101% | 17.8% | 25.7%
25 | CSc1nnc(-c2cc3c([nH]c4ccccc43)c(-c3cccc(O)c3)n2)n1-c1ccccc1 | 12.9% | 45.8% | 43.7% | 39.7% | 62.2% | 36.3% | 44.6% | 25.5% | 21.8% | 26.6%
26 | C#CCOc1cccc(Nc2ncnc3ccc(NC(=O)C=C)cc23)c1 | 55% | 32% | 29.7% | 9.91% (active) | -8.81% (active) | 14.9% | 10.2% | 33.5% | 25.1% | 59.8%
27 | C#CCOc1cccc(Nc2ncnc3cc(NC(=O)C=C)ccc23)c1 | 25.3% | 32.5% | 13.2% | 16.8% | -12.6% (active) | 17.2% | 16% | 26.8% | 2.9% (active) | 7.88% (active)
